# Shown are actives, neighbours in structure and some others; about 8.9% of the full set was active somewhere.
# D3 antag: blocks the human D3 dopamine receptor. P35462. D3R cells, DiscoveRx beta-arrestin luminescence, antagonist mode; hits give low values. max response, negative = inhibition, %. 360,000 compounds, 2.5% hits. AID 652054; in the data active means max response below about -50%; inconclusive means no clear call, values can overlap the other calls
# Target sequence (P35462 whole entry, looked up): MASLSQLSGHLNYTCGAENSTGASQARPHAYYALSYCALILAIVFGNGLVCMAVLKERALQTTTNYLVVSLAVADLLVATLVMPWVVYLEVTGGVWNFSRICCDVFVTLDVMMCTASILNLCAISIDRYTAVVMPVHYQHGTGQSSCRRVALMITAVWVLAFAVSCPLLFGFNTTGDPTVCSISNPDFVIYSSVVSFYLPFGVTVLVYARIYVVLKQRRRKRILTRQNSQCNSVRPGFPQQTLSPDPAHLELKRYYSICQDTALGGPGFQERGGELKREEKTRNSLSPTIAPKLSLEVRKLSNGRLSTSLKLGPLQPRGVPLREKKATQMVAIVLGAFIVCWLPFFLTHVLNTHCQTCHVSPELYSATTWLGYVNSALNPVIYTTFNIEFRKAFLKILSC
#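 Cells expressing the human receptor were seeded at 1500 cells/well, incubated overnight at 37 degrees C in 5% CO2, then exposed to library compounds with dopamine controls for 90 minutes at 37 degrees C before luminescent detection.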
# SW480 rerep: DNA re-replication induction in SW480 cells; SW480 DNA re-replication, Hoechst DNA content imaging, 48 h; Potency, µM (highest dose often 46.1 µM), actives largely listed as activators; 340,000 compounds, 1.8% hits; AID 624297; further: nearly all actives have a fitted effect of over 55% in size
#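 SW480 cells exposed to compounds for 48 hr at 37 C, 5% CO2, then Hoechst-stained 40 min. Nuclear DNA content imaged by fluorescence scanning (405 nm excitation, 500-530 nm emission); re-replication scored as increased high-intensity nuclei.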
# KB-V1 cytotox: kills drug-selected multidrug resistant KB-V1 cells. KB-V1 MDR cells viability, CellTiter-Glo, 72 h. Potency, µM (doses to about 46.1 µM), most hits filed as cytotoxic. 400,000 compounds, 3.4% hits; further: nearly all actives have a fitted effect of over 60% in size
#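 Compound-treated KB-V1 multidrug-resistant cells, 72 h, 37 degrees C; viability by CellTiter-Glo. Fitted qHTS curves give the values.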
# D3 ag: agonists of human D3 dopamine receptor; P35462; D3R DiscoveRx beta-arrestin cells, luminescence, 90 min; max activation, %; 410,000 compounds, 0.58% hits; in the data active means max activation above about 30%
#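 Cells at 1500/well, incubated overnight, then treated with pinned compounds (dopamine as control) for 90 min at 37 degrees C. DiscoveRx reagent added for 30 - 60 minutes at room temperature; luminescence read.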
# MCF10A rerep: DNA re-replication induction in MCF 10a cells. MCF 10A DNA re-replication, Hoechst nuclear intensity, 48 h. 350,000 compounds, 2.9% hits. Potency, µM (series often up to 46.1 µM), actives largely listed as activators; further: nearly all actives have a fitted effect of over 50% in size
# KB-3-1 tox: kills parental KB-3-1 adenocarcinoma cells. Potency, µM (highest dose often 46.1 µM), most hits filed as cytotoxic. 400,000 compounds, 1.4% hits. KB-3-1 viability, CellTiter-Glo ATP luminescence, 72 h; further: nearly all actives have a fitted effect of over 60% in size
#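 Here the drug-naive KB-3-1 line serves as comparator for MDR sub-line selectivity; cells received compound titrations, 72 h at 37 °C, then CellTiter-Glo readout.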
# Numbers stand for hits; n = inactive; u = inconclusive; x = no result given; [ ] = dose if it differs, or a comment. Unless noted, the call rests on the fitted dose curve; in most records, active means well fitted curve in the direction sought with a large enough effect; inconclusive means small, poorly fitted or top-dose-only effect, or another doubt; inactive means no such curve, though single readings can be large; an effect the other way counts as inactive or inconclusive.
SMILES,D3 antag,SW480 rerep,KB-V1 cytotox,D3 ag,MCF10A rerep,KB-3-1 tox
N[C@@H](Cc1cc(I)c(Oc2cc(I)c(O)c(I)c2)c(I)c1)C(=O)O,n,n,n,n,n,n
O=S1(=O)C=C[C@@H](COCc2ccccc2)N1Cc1ccc(Br)cc1,-51,x,n,n,x,n
COCCNCCCCOc1ccc(C)cc1[N+](=O)[O-],n,n,n,n,n,n
Cc1cc(NC(=O)C(C)SCC(=O)N(Cc2ccccc2)c2ccccc2)no1 (stereo not drawn),n,n,6.51µM,n,u,u
O=C(c1cc(C2CC2)nn1-c1ccccc1)N1CCN(c2ccccn2)CC1,n,n,u,n,n,n
Cc1ccc(-c2nnc(SCC(=O)N3CCCc4ccccc43)o2)cc1,x,x,n,n,x,n
N#CCCC1CCCC=C1N(Cc1ccccc1)C(=O)C(Cl)Cl (stereo not drawn),n,n,u,n,10µM,n
COc1ccc(/C=C2/CCC(CN3CCOCC3)C2=O)cc1 (stereo not drawn),-67,15µM,u,n,u,u
CCOC(=O)c1cnc(-n2nc(C)cc2C)nc1NCCc1ccccc1,n,n,0.731µM,n,u,n
Cc1ccc(CNc2ccc([N+](=O)[O-])cc2C(N)=O)cc1,n,n,n,n,u,n
Cc1cccc(NC(=O)c2sc3nc(N4CCOCC4)c4c(c3c2N)CC(C)(C)OC4)c1,x,x,u,n,x,n
CCN1CCN(Cc2ccc(NC(=O)c3ccc(C)c(NC(=O)c4ccnnc4)c3)cc2C(F)(F)F)CC1,n,n,n,n,n,n
C/C(=N/Nc1ccnc2cc(Cl)ccc12)c1ccc(O)cc1,-54,n,n,n,u,n
Cc1cccc(C(=O)NCC(=O)OCc2cc(=O)n3nc(C)sc3n2)c1,x,x,n,n,x,n
CCSc1nnc(NC(=O)c2ccccn2)s1,-84,u,n,n,n,u
Cc1nc(SCC(=O)N2CCCc3ccccc32)c2oc3ccccc3c2n1,n,16µM,21µM,34,u,n
Clc1cccc(Cl)c1/C=N/Nc1c(Cl)cncc1Cl,n,8.2µM,u,n,2.6µM,4.6µM
Cc1[nH]c2ccccc2c1C(=O)CSc1nccc(=O)[nH]1,n,n,u,n,n,n
COc1cccc(Nc2nc(NCC3CCCO3)c3ccccc3n2)c1 (stereo not drawn),n,n,2.3µM,n,u,u
CC(=O)Nc1ccc(C=NNc2ccc(S(=O)(=O)Nc3ccccc3C(=O)O)cc2[N+](=O)[O-])cc1,n,n,n,n,n,n
N#C/C(=C\c1ccc(-c2ccccc2)o1)C(=O)Nn1cnnc1,-69,n,n,n,n,n
O=C(NCc1cccnc1)C1CC(c2cccc(Br)c2)=NO1 (stereo not drawn),n,u,n,n,5.8µM,u
COc1ccc(S(=O)(=O)N2CCCCC2c2cc(C(=O)N3CCOCC3)no2)cc1 (stereo not drawn),-96,x,n,n,x,n
Cc1ccnc(NC(=S)N2CCN(c3ccc(Cl)cc3)CC2)c1,x,x,n,x,x,n
CCOc1ccccc1N(CC(=O)OC)S(C)(=O)=O,-107,n,n,n,n,n
SMILES,D3 antag,SW480 rerep,KB-V1 cytotox,D3 ag,MCF10A rerep,KB-3-1 tox
CC(C)(C)c1ccc(C(=O)NC2CCN(Cc3ccccc3)CC2)cc1,-118,16µM,n,n,n,u
COc1ccccc1NC(=O)CN(Cc1ccco1)C(=O)c1cncc(Br)c1,n,n,u,n,n,n
CCn1c(=O)cc(OCC(=O)NCCCN2CCC(C)CC2)c2ccccc21,u,n,n,n,u,n
COc1ccc(NC(=O)CSc2nc(-c3cccs3)cc(C(F)(F)F)n2)cc1OC,x,x,u,n,x,9.2µM
CCOC(=O)c1c(C2COc3ccccc3O2)csc1NC(=O)c1ccccc1 (stereo not drawn),n,n,u,33,u,n
COc1ccc(C(CNC(=O)CNC(=O)c2ccccc2Cl)N2CCCC2)cc1 (stereo not drawn),n,n,n,n,n,n
c1ccc(CN2C3=NCCN3c3ccccc32)cc1,n,u,n,n,n,n
O=S1(=O)C=C(Sc2nc3ccccc3s2)c2ccccc21,-97.7,u,u,n,2.91µM,2.31µM
COc1ccc([C@H]2CC(=O)C=C(c3cc(OC)ccc3OC)C2)cc1,n,u,23µM,n,u,16µM
O=CN1Cc2[nH]c3ccccc3c2N(c2ccc(Cl)cc2)C1=O,n,n,n,n,u,n
O=C(Cn1c(=O)n(-c2ccccc2)c(=O)c2c3c(sc21)CCC3)c1ccc(Br)cc1,x,x,n,n,x,n
COCCCNC(=O)C1CCCN(c2nn3cc(-c4ccc(C)cc4)nc3s2)C1 (stereo not drawn),x,x,n,n,x,n
Cc1cc(=O)[nH]c(SCCOc2ccc3c(c2)CCC3)n1,n,1.84µM,n,n,u,n
COCCCn1c(=N)c(C(=O)NCc2ccco2)cc2c(=O)n3cccc(C)c3nc21,x,x,u,n,x,n
CCOC(=O)c1c(NC(=O)c2ccccc2)sc2c1CCc1ccccc1-2,n,u,n,n,21µM,n
Nc1cc(=O)[nH]c(SCCSc2ccccc2)n1,n,n,7.31µM,n,n,u
Cc1nn2c(NCc3ccccn3)cc(C(C)(C)C)nc2c1-c1ccccc1,u,2.9µM,n,n,2.6µM,u
CCOC(=O)c1c(C)[nH]c(C(=O)OCC(=O)NC(C)C)c1C,n,n,23µM,n,n,n
CCOC(=O)c1ccc(NC(=S)N2CCN(C)CC2)cc1,n,n,n,n,u,n
Cc1cccc(Nc2nc(N)c([N+](=O)[O-])c(NCc3ccccc3)n2)c1,n,u,18µM,n,18µM,n
COc1ccc(S(=O)(=O)N2CCN(c3ccc(Cl)c(Cl)c3)CC2)c2ccccc12,x,x,u,n,x,n
CCN(CC)C(=O)/C(=C\c1cccc([N+](=O)[O-])c1)NC(=O)c1ccco1,n,n,13µM,n,n,n
O=C(NCc1ccncc1)C(=O)NCC(c1ccco1)N1CCN(c2ccccc2F)CC1 (stereo not drawn),n,n,2.31µM,n,n,n
Cc1ccc(C(=O)NCCc2cc3ccc(C)c(C)c3[nH]c2=O)cc1[N+](=O)[O-],n,u,4.1µM,n,n,n
Cc1c(Cl)cccc1NC(=O)c1cc(-c2cccs2)on1,x,x,n,n,x,n
SMILES,D3 antag,SW480 rerep,KB-V1 cytotox,D3 ag,MCF10A rerep,KB-3-1 tox
CCOC(=O)c1c(NC(=O)CSc2nnc(-c3ccccc3)o2)sc(C(C)=O)c1C,n,n,u,n,n,n
CCC(C)(C)NC(=O)C(c1ccc(C)cc1)N(Cc1cccs1)C(=O)c1ccc2c(c1)OCCO2 (stereo not drawn),n,n,18µM,n,n,n
c1cc2c3c(c1)CCCN3CCC2,x,x,n,x,x,n
O=C(C1=C[C@H](c2ccc(Br)cc2)C[C@H](OCCCCO)O1)N1CCN(Cc2ccc3c(c2)OCO3)CC1,n,n,u,n,18µM,n
CC(C)(C)c1ccc(C(=O)N/N=C/c2cccc(Cl)c2)cc1,n,u,23µM,n,n,u
CCCCCCN1C=CC(=C2C(=O)c3ccccc3C2=O)C=C1,n,n,n,n,n,u

# Screens from PubChem.
